# Test results from publication PMC4336329 (PLoS ONE, 2015).
# The whole screen tested about 310,000 compounds, of which about 14,000 (4.5%) showed an effect of 50% or more. Effects have a minus sign here. Only a selection was taken, and strong results are over-represented in it overall.
# Target: human ether-à-go-go-related gene (hERG) potassium channel (human, UniProt Q12809)
# Assay: primary screen, population patch clamp on CHO cells stably expressing hERG; higher = less effect of the substance
# 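Further: peak tail current of the secondary pulse compared with the same well before compound.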
# human ether-à-go-go-related gene (hERG) potassium channel, sequence (Q12809 whole entry, looked up): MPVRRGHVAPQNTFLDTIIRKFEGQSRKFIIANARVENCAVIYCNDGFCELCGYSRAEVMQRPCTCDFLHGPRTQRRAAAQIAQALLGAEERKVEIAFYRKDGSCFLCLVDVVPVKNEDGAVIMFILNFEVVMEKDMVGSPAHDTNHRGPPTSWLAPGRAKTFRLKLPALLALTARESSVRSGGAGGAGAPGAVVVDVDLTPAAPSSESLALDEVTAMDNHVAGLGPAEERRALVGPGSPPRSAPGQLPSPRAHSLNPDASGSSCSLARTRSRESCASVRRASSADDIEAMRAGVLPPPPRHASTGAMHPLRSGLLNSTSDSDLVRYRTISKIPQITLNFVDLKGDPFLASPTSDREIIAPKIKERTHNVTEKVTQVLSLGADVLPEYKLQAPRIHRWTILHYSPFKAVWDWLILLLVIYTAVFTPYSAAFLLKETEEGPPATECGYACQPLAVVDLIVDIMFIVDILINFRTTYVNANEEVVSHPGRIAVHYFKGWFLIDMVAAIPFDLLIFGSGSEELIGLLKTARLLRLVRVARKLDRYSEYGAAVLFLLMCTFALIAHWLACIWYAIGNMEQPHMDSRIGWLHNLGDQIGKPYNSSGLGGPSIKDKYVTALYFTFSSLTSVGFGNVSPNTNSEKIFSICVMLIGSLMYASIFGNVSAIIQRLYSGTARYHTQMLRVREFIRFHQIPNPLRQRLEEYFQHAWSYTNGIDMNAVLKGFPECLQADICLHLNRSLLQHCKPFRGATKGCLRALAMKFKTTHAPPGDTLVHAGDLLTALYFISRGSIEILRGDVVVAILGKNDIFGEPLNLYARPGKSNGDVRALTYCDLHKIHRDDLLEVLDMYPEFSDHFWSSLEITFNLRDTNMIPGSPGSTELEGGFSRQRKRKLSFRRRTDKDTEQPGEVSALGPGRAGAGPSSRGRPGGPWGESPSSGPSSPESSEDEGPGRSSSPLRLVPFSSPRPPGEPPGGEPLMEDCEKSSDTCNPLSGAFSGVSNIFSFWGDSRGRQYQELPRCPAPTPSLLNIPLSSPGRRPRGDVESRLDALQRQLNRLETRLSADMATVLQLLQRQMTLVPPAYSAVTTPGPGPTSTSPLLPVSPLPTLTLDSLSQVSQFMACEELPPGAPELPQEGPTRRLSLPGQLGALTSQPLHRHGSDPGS
row,SMILES,"hERG current change (%, negative = inhibition) at 10uM [%]"
1,Cn1c(=O)[nH]c(=O)c2c1nc(CN1CCN(c3ccccc3F)CC1)n2CCCc1ccccc1,-33.7
2,O=C(Nc1ccc(Br)cc1)C1CCN(C(=O)c2ccc(F)cc2)CC1,-61.9
3,CCOC(=O)N1CCN(C(=O)c2cc3c(s2)-c2ccc(Cl)cc2S(=O)(=O)C3)CC1,-66.5
4,CC(=O)Nc1ccc2c(c1)nc(CCN1CCC(C)CC1)n2C,8.83
5,C=CCOC(=O)C1=C(C)NC(SCC(=O)Nc2ccccc2)=C(C#N)C1c1ccco1 (centres unmarked),-15.1
6,Cc1ccccc1OCCn1c(CCNC(=O)C(C)C)nc2ccccc21,-6.24
7,CCCCCOc1ccc(CSC(=N)N)cc1[N+](=O)[O-].Cl,-56.7
8,O=C(O)CCCC(=O)Nc1ccc(Oc2cccc(C(F)(F)F)c2)nc1,19.4
9,COc1ccc(CN2CCN(Cc3c[nH]c4ccccc34)CC2)cc1.O=C(O)C(=O)O,-67.5
10,COc1ccc([N+](=O)[O-])cc1NC(=O)c1cncc(Br)c1,-12.2
11,O=c1cnc2ccccc2n1Cc1ccc(Br)cc1,0.175
12,Cc1cc(Nc2c(C)cccc2C)n2nc(C)nc2n1,3.66
13,CCOc1ccc(OCC)c(NC(=O)CN2CCN(c3ccc(C)cc3C)CC2)c1.Cl,-0.937
14,COCCC1CCCCN1C(=O)c1cccc(OC2CCN(C3CCCC3)CC2)c1 (centres unmarked),17.6
15,Clc1ccc(CN2CCC(Cc3ccccc3)CC2)cc1,-40.9
16,C/C(=N\NC(=O)c1ccncc1)c1cccc(NC(=O)c2ccc(C(C)(C)C)cc2)c1,-53.7
17,COc1cc2c(cc1OC)-c1nnc(-c3ccco3)n1C1(CCCC1)C2,-8.01
18,O=C(N/C(=C/c1ccc([N+](=O)[O-])cc1)C(=O)N1CCOCC1)c1ccco1,-70.1
19,CCOc1ccc(CCNC(=O)c2ccc(Cl)c(S(=O)(=O)N3CCOCC3)c2)cc1OCC,-20.4

row,SMILES,"hERG current change (%, negative = inhibition) at 10uM [%]"
1,CN1CCN(c2c(F)cc([N+](=O)[O-])c(N)c2Br)CC1,-45.3
2,CCN(C(=O)c1ccc(S(=O)(=O)N2CCC(C)CC2)cc1)C1CCS(=O)(=O)C1 (centres unmarked),7.87
3,CSC1=N/C(=C\c2c(F)cccc2Cl)C(=O)S1,-17.5
4,Cn1cc(CN2CCC(n3nccc3NC(=O)CCCc3ccccc3)CC2)cn1,5.95
5,O=C(Nc1sc2c(c1C(=O)O)CCCCC2)c1ccccc1,67.4
6,CC(=O)N1N=C2/C(=C/c3ccccc3)CCCC2C1c1ccccc1 (centres unmarked),-10.5
7,COc1ccc(C2=C(C=Nc3c(C)n(C)n(-c4ccccc4)c3=O)C(c3ccccc3C)c3ccccc3O2)cc1OC (centres unmarked),11.7
8,CCSc1nnc(NC(=O)Cc2cc(OC)c(OC)c(OC)c2)s1,8.27
9,O=C(NCCCc1ccccc1)c1ccc(CS(=O)Cc2ccc(Cl)cc2)o1 (centres unmarked),-74.3
10,O=C(CN1C(=O)C(=O)N(C2CCCC2)C1=O)NCCc1ccc(Cl)cc1Cl,10.4
11,Cn1c(CCN2CCCCC2)nc2cc(NC(=O)COc3ccc(Cl)cc3)ccc21,-84.8
12,CCN1CCN(Cc2ccc(NC(=O)c3cc(NC(=O)C(=O)c4c[nH]c5ccccc45)cc(OC)c3)cc2C(F)(F)F)CC1,8.1
13,O=C(COc1ccc(Cl)cc1)NCCCNC(=O)c1ccncc1,-36.1
14,CCCCCOc1ccc(NC(=O)C(=O)NCCCn2ccnc2)cc1,2
15,CCc1cc(=O)oc2cc(C)cc(OCC(=O)NC(Cc3ccc(Cl)cc3)C(=O)O)c12 (centres unmarked),-9.21
16,C=CCNC(=O)c1ccc(Cl)cc1Cl,11.8
17,O=C(NCC1(N2CCCCC2)CCCCC1)c1ccc(NS(=O)(=O)c2ccccc2)cc1,-44.1
18,O=C(Cn1ncc2c([nH]c3ccccc32)c1=O)NCC1CCN(Cc2ccc(F)cc2)CC1,-66
19,Cn1c(CN2CCCC2)nc2cc(NC(=O)COc3ccc(Cl)cc3)ccc21,-69.2

row,SMILES,"hERG current change (%, negative = inhibition) at 10uM [%]"
1,O=C(O)c1ccc(NCc2cccnc2)c([N+](=O)[O-])c1,30
2,O=C(O)c1nn(-c2cccc(C(F)(F)F)c2)ccc1=O,21.5
3,OCc1nnc2c3ccccc3c(-c3ccccc3)nn12,-4.77
4,O=C(CNC(=O)c1ccccc1Br)N/N=C/c1cccs1,4.8
5,COc1ccc(CN2C(=O)c3cccnc3C2=O)cc1S(=O)(=O)NC1CCCCC1C (centres unmarked),10.8
6,Cc1cc(C(F)(F)F)nc(SCc2ccc(C(=O)O)o2)n1,-2.51
7,CCOC(=O)C1CCCN(C(=O)CCn2nnnc2CN2CCOCC2)C1 (centres unmarked),18.4
8,COC(=O)c1sccc1NC(=O)C1CCCCC1C(=O)O (centres unmarked),14.7
9,CC(=O)c1ccc(S(=O)c2ccccc2)cc1 (centres unmarked),-3.38
10,CSc1nnc2ccc(-c3cccs3)nn12,-8.27
11,Cc1c(NC(=O)CN2C(=O)c3cccc4cccc2c34)c(=O)n(-c2ccccc2)n1C,4.55
12,Cc1ccccc1Cn1c(=N)n(CC(O)c2ccco2)c2ccccc21.Cl (centres unmarked),-59.8
13,Cc1ccnc2nc(C(=O)OCCOc3cccc(Br)c3)nn12,-27.9
14,Cc1ccc(S(=O)(=O)N(C)C)cc1NC(=S)N1CCc2ccccc21,11.5
15,CCOC(=O)c1ccc(Cl)c(NC(=O)c2ccc(-c3ccccc3)cc2)c1,1.02
16,Cc1cc(C)c(OCCCCN2CCC(C)CC2)c(Br)c1,-72.7
17,O=C(CSC1CN(C(c2ccccc2)c2ccccc2)C1)N/N=C/c1ccccc1,1.64
18,N#C/C(=C\c1ccc(N2CCOCC2)c([N+](=O)[O-])c1)c1nc2ccccc2[nH]1,-59.6
